40 compounds from PubChem BioAssay (NCI) can be followed below.

About 83,000 compounds went through this panel and 20% of them were active in at least one assay; those are over-represented in the sample as a whole.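 Assay: single dose, 48 h. Readout: percent growth (0 = no net growth; negative = cell death). Active: <10.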 A number with no mark means an inactive call. Active and inactive are the calls of the source.

This experiment has as its system HL-60(TB) leukemia. Kind of experiment: NCI-60 one-dose screen, 48 h (100 = growth as untreated, 0 = no growth, -100 = all killed). The conditions noted are these: 10 µM unless noted.
Regarding `COC(=O)/C=C1/CCCCC1(C)C(=O)OC` (stereo not given), the growth is 102%.
The same measure for `NC1=NC(=O)NC1(c1ccccc1)c1ccccc1`: 98.4%; for `CCOc1cc2ncc(C#N)c(Nc3ccc(OCc4cccc(F)c4)c(Cl)c3)c2cc1NC(=O)CC1CCSS1` (stereo not given): 54.8%; for `COc1ccc(C2=CN3CC=CCC3CC2=O)cc1` (stereo not given): 110%.
With `COc1cc2cc3c(nc2cc1OC)CCN3Cc1ccc(NC(=O)Nc2cc(C(F)(F)F)cc(C(F)(F)F)c2)cc1`, the growth is 81.5%.
For the compound `CCC(C)C1NC(=O)C(CCCCN)NC(=O)C(CCCCN)NC(=O)C(CC(C)C)NC(=O)C(CCCCN)NC(=O)C(C(C)CC)NC(=O)C(C(C)C)NC(=O)C(C(C)CC)NC(=O)C(CCCCN)NC(=O)C(CCCCN)NC(=O)C(C)NC(=O)C(CCCCN)NC(=O)C(CC(C)C)NC1=O` (stereo not given), the growth was -35.2% (active).
Take `CN1CSC(=S)N(Cc2ccccc2)C1`: the growth was 79.8%.
Consider `Cc1cccc(C)c1NCc1nnc(-c2ccco2)o1`, for which the growth was 97.5%.
On to `CC(C)(C)c1cc(C(=O)N2CCC(C(=O)NCCN)CC2)cc(C(C)(C)C)c1`, for which the growth is 90.5%.
Take `O=C(O)CSc1ccc(NCc2oc(CO)cc(=O)c2O)cc1`: the growth was 69.3%.
For `COc1cc(/C=C/C(=O)CC(=O)/C=C/c2ccc(OC(=O)CCNC34CC5CC(CC(C5)C3)C4)c(OC)c2)ccc1OC(=O)CCNC12CC3CC(CC(C3)C1)C2` the value was -24% (active); for `CCSc1ccc([C@@H]2[C@@H](O)C(=O)N2c2cc(OC)c(OC)c(OC)c2)cc1`, -35.4% (active).
In the case of `C=CCn1c(C)nc2cc(Nc3nc(N4CCCC4)nc4ccccc34)ccc21`, the growth was 88.5%.
The same measure for `O=C(O)c1cccc([N+](=O)[O-])c1`: 107%; for `Cc1cc(C(=O)CCCC(=O)c2cc(C)c(O)c(C)c2)cc(C)c1O`: 84.6%.
For `Nc1ncnc2c1N=C(c1ccc(Cl)cc1)CC(c1ccc3c(c1)OCO3)N2` (stereo not given) the value was 90.7%; for `CC(C)CNCC(O)COc1ccc(C(C)(C)c2ccc(OCC(O)CNCC(C)C)cc2)cc1` (stereo not given), 26%.
For the compound `COc1ccc2nc3cc(Cl)ccc3c(NCCCNCCC(C)O)c2c1` (stereo not given), the growth is -38.1% (active).
Turning to `CCOC(=O)c1c(Cl)c2c(n1Cc1ccccc1)-c1oncc1CCC2`, the growth was 25.7%.
Turning to `O=C(CCN1CCCCC1)c1ccc2ccccc2c1`, the growth was 112%.
Regarding `COc1cc(/C=C2\C=C(c3ccccc3)N(CCc3ccccc3)C2=O)cc(OC)c1OC`, the growth is 80.3%.
Regarding `C/C(=N\NC(=O)c1ccc(C(C)(C)C)cc1)c1ccc(O)cc1O`, the growth is 9.36% (active).
With `Cc1nc2sc(C(=O)Nc3cccc(Cl)c3C)c(N)c2cc1C(C)O` (stereo not given), the growth was -18.7% (active).
Turning to `COc1ccc(/C=C/C(=O)/C=C/c2cc3ccccc3[nH]c2=O)cc1`, the growth is 62.9%.
The same measure for `COc1ccc2c(=O)c(OC)c(-c3cc(OC)c(OC)c(OC)c3)oc2c1`: 85.1%; for `Cc1cc(N(CCOS(C)(=O)=O)CCOS(C)(=O)=O)ccc1C=Nc1ccc(-c2nc(Cc3ccccc3)sc2C)cc1`: 4.95% (active); for `Cc1cc(Cl)ccc1NC(=O)/C(Cl)=C1/Sc2ccccc2NC1=O`: 93.1%.
For `OCC1OC2C(NC(=S)N2c2ccccc2)C(O)C1O` (stereo not given) the value was 90.8%; for `Nc1c(C(=O)c2ccccc2)sc2nc(-c3cc4ccccc4o3)cc(-c3ccc(Cl)cc3)c12`, 114%; for `C=C1C(=O)O[C@H]2[C@H]1CC/C(COC(=O)n1ccnc1C)=C\CC[C@@]1(C)O[C@@H]21`, 83.2%.
On to `COc1ccc2c(c1)OC(N(C(C)=O)C(C)=O)=C(C#N)C2c1ccc(F)cc1` (stereo not given), for which the growth was -18.9% (active).
For `O=c1oc2c(cnc3ccccc32)cc1-c1cccc(Cl)c1`, the growth is 102%.
In the case of `CCOC(=O)Nc1ccc(C(=O)/C=C/c2ccccc2)cc1`, the growth was 45.4%.
For `CCn1c2ccc(N(C)C)cc2c2cc(N(C)C)ccc21` the value was 66.1%; for `CN1CCCCC1CCN1c2ccccc2Sc2ccc(Br)cc21` (stereo not given), 34.9%; for `COc1cc(-c2nc3occn3c2-c2ccnc(NCCCNS(=O)(=O)c3ccc(O)cc3)n2)ccc1F`, 95.3%.
For `COc1ccc(/C(C)=N/NC(=O)CSc2nc3ccccc3c(=O)n2CCc2ccc(S(N)(=O)=O)cc2)cc1` the value was 76.7%; for `Nc1nc(SCC2(CCl)COC2)c2[nH]cnc2n1`, 105%.
In the case of `CNC(=O)c1cc(Cn2nc(C)c(NC(=O)Nc3ccc(Cl)c(C(F)(F)F)c3)c2C)ccn1`, the growth is 103%.
In the case of `O=C(Nc1ccncc1)C(=O)c1cn(S(=O)(=O)c2ccc(Cl)cc2)c2ccccc12`, the growth was 18.3%.
